This is an account of results in PubChem BioAssay.

The structures appear in SMILES notation. The source made the active and inactive calls.

The assay is described as follows: PSAC antagonists in infected red cells, primary screen, cell-based, P. falciparum Indochina, OD700, 18 h (AID 1157). The following applies: P. falciparum Indochina infected erythrocytes, osmotic lysis OD700, 18 h; higher = more signal, called active from +8 up or from −8 down.
On to `CN(C)CCCNC(=O)[C@@H]1c2ccccc2C(=O)N(C2Cc3ccccc3C2)[C@H]1c1ccc(CO)cc1`, for which the z-score was 0.281 (inactive).

With `Cc1c(NC(=O)/C(C#N)=C/c2ccc(Cl)cc2)c(=O)n(-c2ccccc2)n1C`, the z-score is -1.44 (inactive).

On to `C=CCC(OC(C)=O)[C@@H]1[C@@H](N(Cc2ccc(-c3ccccc3)cc2)C(=O)c2cccc3ccccc23)c2cc(OCCCO)ccc2N1C(=O)c1ccc2ccccc2c1` (stereo not given in full), for which the z-score was -0.0577 (inactive).

For `COCCOC(=O)N1C(=O)[C@@]2(c3ccccc31)[C@H](c1ccc(OCCO)cc1)N1[C@H](c3ccccc3)[C@H](c3ccccc3)OC(=O)[C@H]1[C@@H]2C(=O)N1CCN(c2ncccn2)CC1`, the z-score is 1.56 (inactive).

On to `C=C(/C(=C/C[C@@H](OC(C)=O)c1ccccc1OCCO)c1cc(C(=O)OC)ccc1OC)C(C)C`, for which the z-score is 0.994 (inactive).

With `CCCC[C@H]1OB(O)C[C@H]2C1=C(COC)C[C@H]1C(=O)C=CC(=O)[C@H]12`, the z-score is 0.231 (inactive).

In the case of `COc1ccc(NC(=O)O[C@H]2[C@H](OC(=O)Nc3ccc4c(c3)OCO4)[C@H](OC(=O)Nc3ccc4c(c3)OCO4)[C@@H](OC)O[C@@H]2CO)cc1`, the z-score was 0.597 (inactive).

Take `C=CCN1C(=O)[C@]2(O[C@H](CCO)[C@@H]([Si](C)(C)c3ccc(OC)cc3)[C@@H]2C)c2ccccc21`: the z-score is 1.19 (inactive).

Take `COC(=O)[C@]1(CO)N=C(c2ccc(OCCCO)cc2)O[C@@H]1c1ccccc1CN=[N+]=[N-]`: the z-score is 0.497 (inactive).

On to `COc1cccc(OC)c1C(=O)O[C@H]1[C@@H]2OC(=O)[C@H](Cc3cccc(Br)c3)C/C=C/C[C@@H](Cc3cccc(Br)c3)C(=O)O[C@H]2[C@@H](OC)O[C@@H]1CO`, for which the z-score is 0.581 (inactive).
